# High-throughput results: PubChem, National Center for Advancing Translational Sciences (NCATS)
# CHX counter = Cycloheximide Counterscreen for Small Molecule Inhibitors of Shiga Toxin; cell reporter, cycloheximide protein synthesis inhibition counterscreen; max response, %; 300,000 compounds, 12% hits; in the data active = max response mostly above about 13%, no sharp cut-off; inactive = mostly below about 14%; also: read at 38.3 µM for the half of the compounds with a filed dose; 0% is about no effect
# Marburg entry inh = qHTS for inhibitors of binding or entry into cells for Marburg Virus | Marburg virus pseudotyped entry inhibition, cell reporter | Potency, µM (doses to about 37.8 µM), for inactives: at the top dose activity change, negative = inhibition, hits mostly inhibitors | 300,000 compounds, 1.8% hits; calls by dose curve; tested in HEK293 cells; also: potency is read from the fitted curve at half-maximal effect; % is scaled to controls: 0 for no effect and ±100 for the full control effect
# LASV entry inh = qHTS for Inhibitors of binding or entry into cells for Lassa Virus; Potency, µM (top dose mostly 37.9 µM), for the others: top-dose activity change, negative = inhibition, most hits filed as inhibitors; 300,000 compounds, 1.2% hits; Lassa virus pseudotype entry inhibition, cell reporter; AID 540256, 2011; calls by dose curve; tested in HEK293 cells; also: potency is read from the fitted curve at half-maximal effect; % is scaled to controls: 0 for no effect and ±100 for the full control effect; nearly all actives have a fitted effect of over 50% in size
# Shiga toxin inh = A qHTS for Small Molecule Inhibitors of Shiga Toxin; inhibition, % at 38.7 µM; AID 2315, 2010; 290,000 compounds, 9.2% hits; Vero cells, Shiga toxin protein synthesis inhibition reporter; in the data active = inhibition mostly above about 28%, no sharp cut-off; inactive = mostly below about 43%; also: 0% is about no effect
# Numbers without * were called inactive; ? = inconclusive; . = no result given; [ ] = another dose, or the depositor's remark. This is a sample that favours compounds with a hit; in the whole collection about 12% have one here.
SMILES,CHX counter,Marburg entry inh,LASV entry inh,Shiga toxin inh
COc1ccccc1N1CCN(C(=O)c2cc(-c3ccc(C)cc3)on2)CC1,19.1*,0.6%,-3.5%,54.9*
COc1ccc(-c2noc(-c3cccs3)n2)cc1OC,51.8*,?,-21.4%,69.2*
CC(C)(C)c1cc(NCc2ccccn2)n2ncc(-c3ccccc3)c2n1,51.1*,?,?,96.8*
CSc1ccccc1NC(=O)Nc1cccc(Cl)c1,40.8*,11.5%,6.2%,83.9*
CCOc1ccc(-c2c(=O)n(OCc3ccc([N+](=O)[O-])cc3)c3ccccc3[n+]2[O-])cc1,10.4,2.6%,.,12.6
CCOC(=O)c1sc(=NC(=O)c2ccco2)n(C)c1C,60.1*,?,9.0%,73.2*
O=C(Nc1c(Cl)cc(Cl)cc1C(=O)NCCN1CCOCC1)c1ccc(Cl)cc1Cl,-5.5,-0.8%,?,16.7
CC(C)[C@H](NC(=O)[C@@H]1CSC2c3ccccc3C(=O)N21)C(=O)N1CCCCC1 (stereo not given in full),2.3,.,.,-3.7
O=C(NC(=S)NC(=O)c1ccccc1F)c1ccccc1F,40.1*,-3.3%,1.8%,73.3*
COc1ccc(O)c(-c2cc(-c3cccs3)[nH]n2)c1,43.2*,?,10.9%,155.1*
Clc1ccc2[nH]c3c(c2c1)CCc1cn[nH]c1-3,28.6*,-0.7%,-1.4%,70.3*
CC(CN1CCNCC1)(NS(=O)(=O)c1ccccc1)c1ccccc1 (stereo not given),-1.4,11.2µM*,-21.7%,-8.0
O=C(NCC(=O)c1ccccc1)OCc1ccc([N+](=O)[O-])cc1,29.6*,?,0.1%[46.1 µM],.
O=C1CCC(C(=O)N2CCCC2)CN1Cc1cccc(C(F)(F)F)c1 (stereo not given),-1.0,16.6%,2.6%,-5.7
COc1ccc(C)cc1NC(=O)CSc1ccc(-c2ccccn2)nn1,11.4*,?,?,20.0
COc1cccc(CC(=O)OCC(=O)NCC(=O)Nc2cccc(C)c2C)c1,.,21.7%,-2.5%,.
CC(=O)c1sc(NC(=O)c2ccc(Cn3cc(Br)cn3)o2)nc1C,-3.4,5.8%,2.6%,-9.2
O=C(COc1ccc(-c2ccccc2)cc1)N1CCN(C(=O)c2cccnc2)CC1,-2.8,13.5%,2.6%,12.1
Cc1ccccc1-c1nc2cc(NC(=O)C3CC3)ccc2o1,42.6*,?,?,108.9*
O=C(NCCO)c1ccc2nc(-c3ccco3)c(-c3ccco3)nc2c1,22.7,1.4%,8.2%,-15.7
CCc1ccc2occ(CC(=O)Nc3c(C(=O)c4ccc(C)cc4)oc4ccccc34)c2c1,.,-12.7%[46.1 µM],-13.1%[46.1 µM],.
O=C(/C=C/NNC(=O)c1ccccc1)c1ccc(Br)cc1,46.7*,?,?,70.9*
Cc1ccc(N2C(=O)c3ccccc3C2C(=O)c2ccc(C)c(C)c2O)cc1 (stereo not given),18.2*,-7.1%,?,30.8
O=C(OCC#CCSc1nnc(-c2ccccc2)o1)c1cc2ccccc2o1,-2.8,2.3%,1.1%,-17.9
CC(=O)c1ccc(NC(=O)c2ccn(C(=O)OCC(C)C)n2)cc1,70.7*,-1.9%,2.7%,55.8*
SMILES,CHX counter,Marburg entry inh,LASV entry inh,Shiga toxin inh
Cc1ccccc1NC(=O)c1sc2nc(N3CCOCC3)c3c(c2c1N)CCCC3,18.8*,.,.,22.4
O=C(c1ccccc1)c1ccc2c(c1)OCCCO2,54.5*,-19.8%[46.1 µM],23.6%[46.1 µM],93.5*
NC(=O)CC(NC(=O)Cc1ccc(Cl)cc1)c1ccc(NCCN2CCOCC2)c([N+](=O)[O-])c1 (stereo not given),-0.3,.,.,-6.2
Cc1c(S(=O)(=O)N2CCN(c3ccc(F)cc3)CC2)c(=O)n(C)c(=O)n1C,2.2,2.7%,10.1%,-35.7
Cc1ccc(-c2csc(/C(C#N)=C(\O)CN3CCN(C(=O)c4ccco4)CC3)n2)cc1,-3.2,2.8%,2.3%,-8.2
CN(c1ccccc1)S(=O)(=O)c1ccc(Cl)c(C(=O)Nc2nc3ccccc3[nH]2)c1,-1.3,?,?,-3.0
CCOc1ccccc1C(=O)NCCNC(=O)c1ccccc1OCC,.,-8.2%,?,.
CC(C)(C)NC(=O)C(=O)NNC(=O)COc1ccc(Br)cc1,1.4,3.6%,4.1%,1.7
COC(=O)c1cccc(NC(=O)CCc2ccccc2)c1,57.6*,?,?,57.5*
Cc1cccc(N=C2NC(=O)C(CO)(CO)S2)c1,1.0,20.7%,?,-6.5
Cc1ccc(-c2nc(NC(=O)CSc3cc(C)c4ccccc4n3)ns2)cc1,-2.9,?,24.8%[46.1 µM],-9.3
COc1ccc(N2CCN(C(c3ccccc3OC)c3nnnn3C3CCCC3)CC2)cc1 (stereo not given),-2.0,?,?,-2.7
O=C(CNC(=O)c1ccc([N+](=O)[O-])cc1)c1ccccc1,45.9*,?,1.3%,94.8*
CCCN(CCC)C(=O)c1oc2ccccc2c1NC(=O)Cc1cccc(OC)c1,2.7,.,.,-1.8
O=C1c2cccc3cccc(c23)C(=O)N1CCc1ccccc1,50.9*,?,?,94.9*
COc1ccc(-c2nnc(SCCc3ccccc3)n2N)cc1,15.9,20.2%,12.4%,24.2*
COc1ccc(-c2cc(C(=O)N3CCN(c4ccccc4OC)CC3)no2)cc1,-4.9,?,?,-7.7
CS(=O)(=O)Nc1ccc(C(=O)Nc2ccc3c(c2)OCO3)cc1,25.8*,?,?,52.6*
Cc1cccc(OC(C)C(=O)N2CCCN(C)CC2)c1C (stereo not given),4.7,.,.,-26.4
